The campaign covered roughly 65,000 compounds. About 640 (0.98%) were called active. The sample as a whole holds a higher share of actives than the screen did. Values without a mark were called inactive.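 Rule for the calls: active = inhibition above a set limit, the mean inhibition across every tested compound plus 3 SD (cut at about 29% in these data); inactive = the rest.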

The target in the assay is 5-hydroxytryptamine receptor 1E (Homo sapiens) (UniProt P28566). The assay can be described thus: 5-HT1E receptor antagonists, primary screen, cell-based, HTS (AID 571).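 Note: signal is the 460 over 535 nm emission ratio of beta-lactamase substrate; 0% = agonist plus DMSO wells and 100% = wells without agonist.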 The note with it: CHO 5-HT1E Ga15 NFAT-bla reporter, FRET, antagonist; at 6 µM; hits give high values.
Chain of 5-hydroxytryptamine receptor 1E (Homo sapiens) (P28566 whole entry, looked up): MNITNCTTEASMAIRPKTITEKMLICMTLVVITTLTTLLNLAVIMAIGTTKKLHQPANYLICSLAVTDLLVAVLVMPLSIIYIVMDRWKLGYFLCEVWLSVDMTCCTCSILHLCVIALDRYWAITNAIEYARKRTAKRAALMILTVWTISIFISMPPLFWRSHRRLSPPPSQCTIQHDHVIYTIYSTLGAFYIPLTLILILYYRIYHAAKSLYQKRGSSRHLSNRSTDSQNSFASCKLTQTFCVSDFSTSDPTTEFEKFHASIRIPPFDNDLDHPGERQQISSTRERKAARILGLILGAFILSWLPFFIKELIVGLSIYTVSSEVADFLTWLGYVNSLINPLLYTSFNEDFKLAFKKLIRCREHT
What is called inhibition is the relative decrease from the control value, in per cent. For `CCCc1nc2ccccc2c(C(=O)OCc2nnc(-c3cc(OC)c(OC)c(OC)c3)o2)c1CC`, the inhibition is 23%.
As for `CC(C)OCCCNc1ncnc2c1[nH]c1ccc(F)cc12`, the inhibition was 35% (active).
Take `Cc1ccc(S(=O)(=O)n2nc(OC(=O)C(C)(C)C)cc2N)cc1`: the inhibition was -1.76%.
The value for `Cc1ccc(-n2ncc3c(N4CCN(c5ccc(F)cc5)CC4)ncnc32)c(C)c1` was 5.14%; that for `COc1ccc(NC2CC(=O)N(C)C2=O)cc1` (configuration not stated) was -0.34%; that for `COC(=O)CNS(=O)(=O)c1ccc(Cc2ccc(S(=O)(=O)NCC(=O)OC)cc2)cc1` was 3.6%.
The value for `CCOC(=O)C1CCCN(C(=O)c2cncc(Br)c2)C1` (configuration not stated) was 3.85%; that for `C=CCn1c(COc2ccccc2C)nnc1SCC(=O)O` was 10.3%.
As for `CCCCNC(=O)CSc1nccn1Cc1ccccc1`, the figure is 3.33%; as for `Cc1ccc(-n2nc(-c3ccco3)cc2C(=O)NCc2cccnc2)cc1`, 30.4% (active).
Turning to `COCCNc1nc(-n2nc(C)cc2C)nc2sc3c(c12)CCCC3`, the inhibition was 22.7%.
On to `CCOc1ccc(N2C(=O)CC(N(O)c3ccccc3)C2=O)cc1` (configuration not stated), for which the inhibition is -13.5%.
`C[C@H](NC(=O)OC(C)(C)C)c1nnc(SCC(N)=O)o1`: the inhibition was -6.77%.
The value for `NC(=O)CSc1oc(-c2cccs2)nc1S(=O)(=O)c1ccccc1` was 1.39%.
As for `Cc1cn(C2C=CC(CO)O2)c(=O)[nH]c1=O` (configuration not stated), the figure is -4.28%; as for `COc1ccc(S(=O)(=O)NC(CC(=O)NCc2ccccc2OC)c2ccco2)cc1` (configuration not stated), -1.55%.
The value for `Nc1ccc(SCCN2C(=O)c3ccccc3C2=O)cc1` was -1.04%; that for `CN(C)CCCNC(=O)c1ccc2[nH]c3ccccc3c2c1` was -3.46%.
As for `Cc1noc(C)c1S(=O)(=O)N1CCCC(C(=O)Nc2nccs2)C1` (configuration not stated), the inhibition is 6.69%.
As for `COc1ccc(-c2cc(C(F)(F)F)nc(S(C)(=O)=O)n2)cc1OC`, the figure is 70.8% (active); as for `Cc1cccc(-n2nc3c(c2NC(=O)c2ccc(Br)o2)CSC3)c1C`, -0.62%; as for `CC(C)C[C@H](NC(=O)NCCc1ccc(Cl)cc1)C(=O)O`, 0.25%.
As for `O=C(CNS(=O)(=O)c1cccc(C(F)(F)F)c1)Nc1ccccc1F`, the figure is -3.72%.
The value for `COc1cc(NS(=O)(=O)c2ccccc2)ccc1-n1nc(C)cc1C` was -6.22%; that for `O=C1c2ccccc2-c2ncnc3c(N4CCOCC4)cc(N4CCOCC4)c1c23` was 38.7% (active); that for `Cc1nnc(SCC(=O)NCc2cccs2)[nH]c1=O` was 2.95%.
Regarding `Cc1cccc(NC(=O)CSc2nnc(NC(=O)CN3CCOCC3)s2)c1`, the inhibition was -3.22%.
The value for `c1cnn(-c2cc(N3CCOCC3)ncn2)c1` was -8.12%; that for `O=C(CCSCCc1ccccn1)Nc1nccs1` was -8.42%.
For the compound `COc1ccc(-c2c3c(=O)n(C)c(=O)n(C)c3cn2-c2cccc(OC)c2)cc1`, the inhibition was 6.73%.
The value for `CC(=O)NC(C)(C)C1CC=C(C)/C(=N\O)C1` (configuration not stated) was 6.93%; that for `CCSC1=C(C#N)C(=O)n2c1cc1c2CCCC1` was -0.37%.
Turning to `COc1ccc(OC)c(N=Cc2c(O)[nH]c3ccccc23)c1`, the inhibition was 39.8% (active).
As for `Cc1noc(C)c1S(=O)(=O)NCCc1ccc(S(N)(=O)=O)cc1`, the figure is -6.61%; as for `Cc1nc2sc(C(c3ccco3)N3CCC4(CC3)OCCO4)c(O)n2n1` (configuration not stated), -11.1%; as for `COc1ccc(Nc2cc(C)nc(-n3nc(C)cc3C)n2)cc1`, 49% (active).
Consider `Cc1cc(C(=O)OCC(=O)c2c(N)n(C)c(=O)n(C)c2=O)c(C)o1`, for which the inhibition is -2.61%.
For `CCOc1cc(-c2noc(CCC(=O)N3CCOCC3)n2)ccc1OC`, the inhibition is 8.36%.
As for `O=C(CN1CCN(S(=O)(=O)/C=C/c2ccccc2)CC1)NC(=O)NCc1ccco1`, the figure is 4.51%; as for `CCCCC(=O)Nc1ccc2c(c1)C(=O)NC2=O`, 44% (active).
The value for `Cc1cc(NC(=O)c2cc(-c3cccs3)on2)nn1Cc1ccc(Cl)cc1` was -7.29%.
In the case of `C=CCN(CC=C)C(=O)CN1C(=O)c2ccccc2C1=O`, the inhibition is 1.46%.
With `COc1ccccc1-n1nnnc1S(=O)(=O)Cc1ccc(Cl)cc1`, the inhibition was 29.9% (active).
As for `Cn1c(=O)[nH]c(=O)c2c1nc(N1CCN(CCO)CC1)n2CCSc1nc2ccccc2s1`, the figure is -9.93%; as for `O=C(CSc1nnc(-c2c[nH]c3ccccc23)n1-c1ccc(F)cc1)NCc1ccco1`, 6.88%.
As for `Cc1ccc(C(c2nnnn2C(C)(C)C)N2CCc3ccccc3C2)cc1` (configuration not stated), the figure is -3.9%; as for `Cc1cc(C)cc(OCc2nnc(SCC(=O)OC3CCCCC3)o2)c1`, 1.45%.
Consider `CCc1nc(N2CCN(c3nc(C)cc(C)n3)CC2)c2oc3ccccc3c2n1`, for which the inhibition is 4.92%.
The value for `O=C(CSc1nnc(-c2cccnc2)n1Cc1ccco1)c1ccc(Cl)cc1` was 11%; that for `COCCN1Cc2cccc(C(=O)Nc3ccccc3OC)c2C1=O` was 8.66%.
As for `O=C(c1cnn2ccccc12)N1CCc2ccccc21`, the figure is -4.32%.
The value for `O=C(c1ccco1)N1CCN(CC(=O)N(C2CCCCC2)C2CCS(=O)(=O)C2)CC1` (configuration not stated) was 16.6%.
Turning to `CCOC(=O)c1cnc(-n2nc(C)cc2C)nc1Nc1cccc(C(C)=O)c1`, the inhibition is -0.9%.
The value for `COc1ccccc1N1CCN(Cc2nnnn2CCc2ccccc2)CC1` was -0.82%; that for `Cc1ccc(-n2ncc3c2ncn2nc(-c4ccco4)nc32)c(C)c1` was 40% (active); that for `O=S(=O)(NCc1ccccn1)c1ccc(F)cc1` was 0.49%.
As for `O=C1CCCN1CCCNc1ncnc2c1[nH]c1ccccc12`, the figure is 4.24%; as for `COc1ccc(Nc2oc(-c3ccccc3Cl)nc2C#N)cc1`, 75% (active); as for `CN1CCCC(OC(=O)COc2ccc(Br)cc2)C1` (configuration not stated), -15.4%.
As for `COCCNC(=O)C(C#N)c1nc2ccccc2nc1N1CCN(Cc2ccc3c(c2)OCO3)CC1` (configuration not stated), the figure is 2.9%; as for `N=c1n(Cc2ccc(Cl)cc2)c2ccccc2n1CC(O)c1ccco1` (configuration not stated), -1.68%.
In the case of `COC(=O)c1ccc(NC(=O)CSc2nnc(-c3ccncc3)n2C)cc1`, the inhibition is -4.91%.
As for `O=C(Nn1cc(C(=O)N2CCN(c3ccccc3F)CC2)c2ccccc2c1=O)c1cnccn1`, the figure is 3.04%.
The value for `CCn1c2c(c3ccc(OC)cc31)CCCC2=O` was 4.52%; that for `Cc1ccc2c(c1)N(CCCC(=O)NCc1cccnc1)C(=O)CO2` was 10.1%; that for `Cc1ccccc1NC(=O)c1cc(S(=O)(=O)N2CCOCC2)cs1` was -6.32%.
The value for `CCc1nc(Nc2ccc3nccnc3c2)c2oc3ccccc3c2n1` was 51.6% (active).
In the case of `Cc1ccc(-c2noc(CSc3nnnn3-c3ccccc3)n2)cc1`, the inhibition was 4.04%.
The value for `COC(=O)c1ccccc1NC(=O)Cn1nc(C(F)(F)F)c2c1CCC2` was -3.25%; that for `COc1ccc(Br)cc1S(=O)(=O)N1CCN=C1C` was -3.84%.
As for `Cc1ccccc1-n1c(SCC(=O)NCc2cccs2)nnc1-c1ccncc1`, the figure is -6.81%.
The value for `CCOc1ccc(NC(=O)Nc2cc(C)on2)cc1` was -2.74%; that for `CCCCOc1ccc(C(C)(O)CCN2CCOCC2)cc1` (configuration not stated) was 2.45%; that for `CC[C@H]1CN2CCc3cc(OC)c(OC)cc3[C@@H]2C[C@@H]1C[C@H]1NCCc2cc(OC)c(OC)cc21` was 92.4% (active).
As for `CCN(CC)C(=O)N1CCN(C(=O)c2ccc(C)cn2)CC1`, the inhibition was -13.6%.
As for `CSc1sc(C)cc1C1C(C#N)=C(N)N(c2cccnc2)C2=C1C(=O)CCC2` (configuration not stated), the figure is 24.6%.
As for `CN=C1SC(C(=O)O)CC(=O)N1C` (configuration not stated), the figure is 1.76%; as for `CC(=O)NCCc1ccc(S(=O)(=O)N(C)C2CCS(=O)(=O)C2)cc1` (configuration not stated), -8.57%.
Turning to `C/C(=C\C(=O)c1cccnc1)Nc1ccc(C)c(C)c1`, the inhibition is -0.61%.
The value for `Cc1nnc2sc(-c3ccco3)nn12` was -3.05%; that for `CCn1c(SCC(=O)c2ccc(Cl)s2)nnc1-c1cccs1` was 3.04%; that for `O=C(O)C1CC=C(Cl)CC1C(=O)NCc1ccccc1` (configuration not stated) was -3%.
The value for `Fc1ccc2nc(N3CCCCC3)sc2c1` was 1.55%; that for `Cn1c(-c2ccco2)nc2cc3ccccc3cc21` was 1.87%; that for `Cn1c(C(=O)NCCCN2CCN(c3cccc(Cl)c3)CC2)cc2c(=O)n(C)c3ccccc3c21` was 28.9% (active).
With `CCn1c(Cc2ccccc2)nnc1SCC(=O)Nc1ccccc1`, the inhibition is -6.68%.
As for `COc1cccc(C(=O)Nc2c3c(nn2-c2cccc(C)c2C)CS(=O)(=O)C3)c1OC`, the figure is 29.9% (active).
As for `FC(F)Oc1ccccc1C1CC(c2ccc(Br)s2)Nc2ncnn21` (configuration not stated), the figure is 12%.
As for `Cc1cc(=O)oc(C)c1C(=O)NC1CC(C)(C)NC(C)(C)C1`, the figure is -4.29%; as for `COc1ccccc1N(C(=O)Cn1nnc2ccccc21)C(C(=O)NCc1ccco1)c1ccc(C)o1` (configuration not stated), 12.3%; as for `COc1cc(OC)c(C(=O)Nc2ccc(N(C)C)cc2)cc1OC`, -7.5%.
In the case of `c1ccc(-c2cn3cccnc3n2)cc1`, the inhibition was -0.19%.
As for `Cc1ccc(-c2c3c(=O)n(C)c(=O)n(C)c3cn2-c2ccccc2O)cc1`, the figure is 4.09%; as for `CC[C@]1(O)C[C@@H]2CN(CCc3c([nH]c4ccccc34)[C@@](C(=O)OC)(c3cc4c(cc3OC)N(C)[C@H]3[C@@](O)(C(=O)OC)[C@H](OC(C)=O)[C@]5(CC)C=CCN6CC[C@]43[C@@H]65)C2)C1`, 73.5% (active); as for `CCOC(=O)N1CCN(S(=O)(=O)c2ccc(C(=O)Nc3ccc(F)cc3F)cc2)CC1`, 38.3% (active).
As for `CCN(Cc1nc2ccccc2c(=O)[nH]1)Cc1cc(=O)oc2cc(C)c(C)cc12`, the figure is -2.39%; as for `COC(=O)c1ccc(NC(=O)CN(c2ccc(C)cc2)S(=O)(=O)c2c(C)n[nH]c2C)cc1`, 3.08%.

The values above are taken from PubChem BioAssay AID571 (The Scripps Research Institute Molecular Screening Center, 2007).
